Results on 71 molecules are retold here after ChEMBL document CHEMBL3988442, “University of Dundee, Small-Polar-MMV Screening Library” (2021).

Each structure is given as a SMILES string. About 13,000 (27%) of roughly 48,000 compounds showed an effect of 50% or more. This is one part of the list.

The test system of this test is Wolbachia pipientis. Nature of the test: Anti-Wolbachia Cell-Based Screen. The test is classed as functional. Also noted: scale not given: in the data most compounds retested in dose-response had high values. The note with it: 5 µM.
As for `O=C(c1cc[nH]n1)N1CCN(C(c2ccccc2)C(F)(F)F)CC1` (stereo unspecified), the “Percent Effect” value is 48.39%.
In the case of `Cc1nc(CN2C(=O)COC3(CCN(Cc4nccs4)CC3)C2C)cs1.O=C(O)C(F)(F)F` (stereo unspecified) it was -7.401%; in that of `CN(C)C(CNC(=O)NCc1cc[nH]n1)c1ccco1` (stereo unspecified), -4.793%.
For `CC(Cc1cn(CCc2nc(N)cc(O)n2)nn1)c1ccccc1` (stereo unspecified), the “Percent Effect” value amounted to 116.8%.
Then `COCCn1cc(C(=O)N2CCCC2c2cnn(C)c2)ccc1=O` (stereo unspecified), with -26.74%; and `COc1ccc(-n2ccc(CNCc3ccc(OC)c(O)c3)n2)cc1`, with -11.8%; and `CN(C)CCn1cc(NC(=O)NC(C)(C)c2nccs2)cn1`, with -14.78%.
Then `O=C1Nc2ccccc2/C1=C1\CCCCN1`, with 114.3%.
Then `CCc1nc(C2CCCN(C(=O)c3ccncc3)C2)no1` (stereo unspecified), with 123.6%; and `CC(=O)N1CCC[C@H]1C(=O)NCCOc1cccc(Cl)c1`, with 1.208%.
On to `COCCn1ccc2c(NC(=O)c3n[nH]c4c3CCC4)cccc21`, for which the “Percent Effect” value was found to be 97.48%.
On to `COc1cccc(CN2CCC3(CC2)CCN(C(=O)[C@@H]2CCCO2)C3)c1.O=C(O)C(F)(F)F`, for which the “Percent Effect” value came to 105.3%.
In the case of `CCOC(C)c1noc(CN2CCN(c3ccncc3)CC2)n1` (stereo unspecified) it was -6.635%; in that of `Cn1cc(CN2CCC(F)(F)C3(CCN(c4ncc(F)cn4)C3)C2)cn1.O=C(O)C(F)(F)F` (stereo unspecified), 107.8%.
`N#CCCN(Cc1ccccn1)C(=O)Nc1cccc(F)c1`: the “Percent Effect” value came to 3.903%.
Then `CCNC(=O)N1CCC(NC(=O)NCCc2cc(F)cc(F)c2)C1` (stereo unspecified), with -1.465%.
Take `CCCN1CCCn2c(nc(CNC(=O)c3ccsc3)cc2=O)C1.O=C(O)C(F)(F)F`: the “Percent Effect” value turned out to be -11.31%.
Then `Cc1nnc2n1CCN(C(=O)COCCOc1ccccc1)C2`, with 6.355%; and `O=C(C1CCCN(Cc2cccc(F)c2)C1)N1CCc2sccc2C1` (stereo unspecified), with 1.206%.
Then `CCOCCn1c(=O)n(Cc2ccccc2F)c2cc(C(=O)O)cnc21`, with -1.705%; and `COc1ccc(C(C)NC(=O)NCCCn2cncn2)cc1F` (stereo unspecified), with 3.932%.
In the case of `Cc1cccc(CN2CCC(Cc3ccccc3F)CC2)n1` it was -1.449%; in that of `Cn1nc2c(cc1=O)CN(Cc1nnc(C3CC3)o1)CC2`, 7.472%.
As to `COCCC(=O)N1CCOCC(Cc2ccc3c(ccn3C)c2)C1` (stereo unspecified), the “Percent Effect” value is 165.7%.
In the case of `CCOCCN1CCCC(c2cc(C(N)=O)[nH]n2)C1` (stereo unspecified) it was -3.243%.
On to `N#CCCN(Cc1ccco1)C(=O)Cc1ccc(-n2cnnn2)cc1`, for which the “Percent Effect” value is recorded as -12.81%.
Then `COCCCN1CC2(CCC1=O)CCN(Cc1cc(C(C)C)no1)CC2`, with -3.554%.
Then `CCN1CC2(CCNCC2)COc2ccccc2S1(=O)=O.O=C(O)C(F)(F)F`, with 12.77%; and `CCS(=O)(=O)N1CCc2nc(C3CCN(C(=O)C4CC4)C3)nc(O)c2C1` (stereo unspecified), with 88.69%.
Take `O=C(O)c1cn(CC2CCCN(c3nc4ccccc4s3)C2)nn1` (stereo unspecified): the “Percent Effect” value is given as -26.21%.
Consider `Cc1ccccc1C(=O)N1CCOCC1CN(C)C.O=CO` (stereo unspecified), for which the “Percent Effect” value is given as -21.7%.
Then `c1ccc(-c2n[nH]c(CCNc3nnc(C4CCC4)o3)n2)cc1`, with -23.29%; and `Cn1nc(Cn2cccc2)c2c1CN(Cc1ccoc1)C2.O=C(O)C(F)(F)F`, with -1.566%; and `Cc1nsc(NC(=O)NC2CCOCC2)n1`, with 5.232%.
Then `Cn1nc2c(c1NC(=O)c1ccc(C3CCCN3C3CCC3)s1)CCC2` (stereo unspecified), with 91.78%; and `CC(C)(C)c1nc(CN2CCC(N3CCCCC3)CC2)no1`, with 3.179%; and `C[C@@H]1CN(C(=O)CSc2nncn2C)C[C@@]1(O)C1CC1`, with -9.811%.
In the case of `CN(c1ccncn1)C1CC2(CCN(C(=O)c3cncs3)C2)C1` (stereo unspecified) it was 101.7%.
Regarding `O=C(Cc1cccnc1)N1C[C@@H]2CC[C@H](C1)N(Cc1ccccc1)C2=O`, the “Percent Effect” value is listed as -0.7591%.
Then `CCN(CC(=O)Nc1c(C)n[nH]c1C)CC(O)c1ccc(C)cc1` (stereo unspecified), with -7.699%.
Then `CCC(CNC1CCN(C(C)=O)CC1)Oc1cccc(C)c1` (stereo unspecified), with 3.033%; and `Cc1nn(C)c(N(C)C)c1CNC1CCc2c(F)cccc21.Cl` (stereo unspecified), with -3.746%; and `CC(C)C1CN(Cc2nccn2C)CCC(=O)N1CC1CC1` (stereo unspecified), with -0.2084%.
Then `Cn1cc(CN2CC[C@H]3O[C@@H](COCc4cccnc4)CC[C@H]32)cn1.O=C(O)C(F)(F)F.O=C(O)C(F)(F)F`, with -19.84%; and `Cc1ccc(C(=O)NCC(O)c2ccc(Cl)s2)c(=O)[nH]1` (stereo unspecified), with -29.35%; and `COCCN1C(=O)CC[C@@H]2[C@H]1CCN2C(=O)C1CCOCC1`, with 5.34%.
Take `CCS(=O)(=O)c1ccccc1N1CCC(NC(=O)c2ccc[nH]2)CC1`: the “Percent Effect” value worked out at 7.844%.
Then `CCCC(O)CN1CC(C)(C)CN(C(=O)c2ccc(SC)cc2)CC1=O` (stereo unspecified), with 118.8%; and `CN1CC(=O)N(c2ccccc2)CC12CCN(Cc1cccnc1)C2.O=C(O)C(F)(F)F.O=C(O)C(F)(F)F.O=C(O)C(F)(F)F` (stereo unspecified), with -4.544%.
Then `CN(C)C(=O)CN1CCC2(CCCN(Cc3ccoc3)C2)C1=O` (stereo unspecified), with -23.42%; and `CCc1nc(C)c(-c2nccn2CC2CCCCO2)[nH]1` (stereo unspecified), with -5.573%; and `O=C(Cc1cccc(O)c1)N1CCCC(O)(CN2CCOCC2)CC1` (stereo unspecified), with 193.2%.
In the case of `Cn1cc(C2CCCN2C(=O)CS(=O)(=O)C2CCCC2)cn1` (stereo unspecified) it was 4.822%; in that of `Cc1cccc(CNC(=O)c2cccnc2N)c1`, 165.4%; in that of `CN1CCC(N(Cc2ccco2)S(=O)(=O)c2ccc(Br)cc2Cl)CC1`, 36.62%.
Regarding `CNC(=O)CC1CC2(CCN(c3ncccn3)CC2)c2ccccc21.O=C(O)C(F)(F)F` (stereo unspecified), the “Percent Effect” value was -15.28%.
Then `CNc1cc(C2CCCN2C(=O)c2ccc(=O)[nH]n2)ccn1.O=CO` (stereo unspecified), with 167.7%.
Then `CCC(=O)N1CCC2(CC1)CC(Oc1ccccc1)CO2` (stereo unspecified), with -6.284%; and `CCC(C)(NCC(=O)NC(C)C)c1nc(C)cs1` (stereo unspecified), with 4.424%.
Then `O=C1CN(S(=O)(=O)CC(F)(F)F)CC(O)CN1CCCc1ccccc1` (stereo unspecified), with 73.93%; and `COc1c(Br)cccc1CCNC(=O)c1csnn1`, with -2.024%; and `NC(=O)Cn1ccnc1C1CCCN(CCSc2ccccc2)C1` (stereo unspecified), with 0.1316%.
As for `CO[C@@H]1CC[C@@H](NS(=O)(=O)c2cn(C)nc2C)[C@H]1O`, the “Percent Effect” value was found to be 86.74%.
In the case of `CC(CNC(=O)OC(C)(C)C)N(C)C(=O)COc1ccccc1C#N` (stereo unspecified) it was 101.4%; in that of `Cc1cnn(CC2CCCN2c2nn3cc(C)nc3s2)c1` (stereo unspecified), 9.552%.
In the case of `CCN1CC2(CCN(C(=O)C(C)Oc3ccc(F)cc3Cl)CC2)CC1=O` (stereo unspecified) it was -0.3825%; in that of `O=C1NC(c2ccccc2)=N[C@@]12CC[C@@H]1CN(Cc3cccnc3)C[C@@H]12`, 0.6919%.
Then `CN(CCCC#N)C1CCCN(Cc2noc(C3CC3)n2)C1` (stereo unspecified), with -8.895%.
For `CN(c1ccc(OCc2cnc(Cl)s2)cc1)S(C)(=O)=O`, the “Percent Effect” value was 2.089%.
Then `CCc1nc2n(n1)CC(NCc1noc(-c3ccc(C)cc3)n1)CC2` (stereo unspecified), with 89.35%.
In the case of `CC(C)NC(=O)N1CC[C@@H]2CN(Cc3cccc(Cl)c3)S(=O)(=O)[C@@H]2CC1` it was -12.85%.
